Experimental data from PubChem BioAssay (NCI).
This is part of a sample that, as a whole, favours compounds with a hit. Of some 83,000 tested, about 20% had one in any assay.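 96-well plates, one dose, 48 hours. Percent growth reported; active if below 10.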 Unmarked numbers belong to inactive results. Calls of active or inactive are those of the source.

What follows are molecules tested on DU-145 prostate (assay: NCI-60 one-dose screen, 48 h (100 = growth as untreated, 0 = no growth, -100 = all killed)). Settings: 10 µM unless noted.

| SMILES | growth |
| --- | --- |
| COc1cc(NC(=O)CSc2nc3ccc(Cl)cc3c(=O)n2-c2ccc(F)cc2)cc(OC)c1OC | 96.9% |
| Cc1ccc(C(=O)Nc2ccc(CN3CCN(C)CC3)c(C(F)(F)F)c2)cc1C#Cc1cnc(N)c2ccc(F)cc12 | -91.7% (active) |
| FC(F)(F)c1cccc(-c2[nH]ncc2-c2nnnn2-c2ccccc2)c1 | 76.1% |
| COc1cc(CCNc2cnc3cc(N)cc(N)c3n2)cc(OC)c1 | 118% |
| CCOC(=O)CNS(=O)(=O)CC(=O)c1ccccc1 | 117% |
| O=C(Nc1ccc(Cl)cn1)C1(c2ccccc2)CCCCC1 | 86.5% |
| Brc1c(-c2ccncc2)nc2n1CCS2 | 116% |
| O=C(Nc1cccc(Cn2c(=O)[nH]c3ccc(Oc4ncccn4)cc3c2=O)c1)c1ccc(Cl)cc1 | 62.3% |
| CC(=O)c1cc(Nc2cc(C)nc(N)n2)cc(C(C)=O)c1 | 91.3% |
| O=C(Nc1cccc(Cn2c(=O)[nH]c3ccc(Oc4ncccn4)cc3c2=O)c1)c1cc(Cl)cc(Cl)c1 | 68% |
| CC(C)(C)OC(=O)N1C/C(=C\c2ccccc2)C(=O)/C(=C/c2ccccc2)C1 | 112% |
| Nc1cc(N)c2nc(-c3ccccc3)c(NCCc3ccc(Cl)c(Cl)c3)nc2c1 | -98.6% (active) |
| O=C(Nn1cnc2ccccc21)N1CCCC1 | 102% |
| O=C(Nc1cccc(Cn2c(=O)[nH]c3ccc(Oc4ncccn4)cc3c2=O)c1)c1cccc(F)c1 | 80.1% |
| O=C1NCCN1/N=C/c1c(Cl)nc2n1CCS2 | 85.8% |
| CC(=O)N1N=C(c2ccc(Cl)cc2)CC1c1cn(-c2ccccc2)nc1-c1ccc([N+](=O)[O-])cc1 (stereo unspecified) | 116% |
| Cc1c([C@H](C(Cl)Cl)[C@H](O)[C@H]2C[C@H](C)C(=O)O2)ccc2c1C(=O)[C@H]1[C@H]2C[C@@H](Br)[C@@]23O[C@@H](CO[C@H]2O)CC13C (stereo partly specified) | -34.9% (active) |
| COc1cc2oc(-c3ccc(NC(=O)c4ccccc4)cc3)cc(=O)c2c(OC)c1OC | 82.3% |
| N#Cc1c(N)nc(Nc2nc3ccccc3[nH]2)nc1-c1ccc(Cl)cc1 | 123% |

| SMILES | growth |
| --- | --- |
| COc1cc(N)c2nccc(C)c2c1OC | 100% |
| COc1cc(OC)c2c(=O)cc(-c3ccccc3)oc2c1 | 111% |
| C/C=C(/C)C(=O)OC1C=C(CO)C(=O)C(OC(=O)/C(C)=C\C)C1C(C)C (stereo unspecified) | -90.9% (active) |
| Cc1nn(-c2ccccc2)c(N)c1N=C1NC(=O)/C(=C/c2ccc(Cl)cc2)S1 | 86.9% |
| COCC(=O)NNc1[nH]c(-c2ccc(OC)cc2)cc1C#N | 111% |
| Cc1ncc(C(=O)Nc2ccc(CN3CCN(C)CC3)c(C(F)(F)F)c2)cc1C#Cc1cnc(NC2CC2)c2ncccc12 | -83.1% (active) |
| CCCOC(=O)c1c(C)n(C)c2scc[n+]12 | 77.8% |
| Cc1ccc2c(O)c(O)cc(NC(C)CCCN)c2n1 (stereo unspecified) | 74.5% |
| CC(=O)N(N=O)c1ccc([N+](=O)[O-])cc1Cl | 82.2% |
| Cc1ccc2c(c1)C(=O)CCS2 | 107% |
| O=C(O)/C(Br)=C/c1c[nH]c2ccc(Br)cc12 | 115% |
| COc1ccc(-n2nnnc2-c2cn[nH]c2C(F)(F)F)cc1 | 101% |
| COc1ccc(C2C3(C#N)C(N)=NC(=C(C#N)C#N)C23C#N)cc1OC (stereo unspecified) | 102% |
| CCOC(=O)c1cc(-c2ccc(OC)cc2)[nH]c1NNC(=O)CCOC | 108% |
| O=C(NCCCl)Nc1nccnc1OCc1ccc(F)cc1 | 114% |
| CC1=C(C)C(=O)C(C(C)C2=C(C)C(=O)C(C)=C(C)C2=O)=C(C)C1=O | 92.7% |
| COc1cc(NC(C)CCCN)c2nccc(C)c2c1OC (stereo unspecified) | 71.3% |
| COc1cc2c(c(OC)c1OC)C(=O)CC(c1cccc(C(=O)Nc3cccc(Br)c3)c1)O2 (stereo unspecified) | 87% |

Each molecule was assayed on K-562 leukemia in the same assay as above. Settings: 10 µM unless noted.

| SMILES | growth |
| --- | --- |
| COc1cc(NC(=O)CSc2nc3ccc(Cl)cc3c(=O)n2-c2ccc(F)cc2)cc(OC)c1OC | 80.5% |
| Cc1ccc(C(=O)Nc2ccc(CN3CCN(C)CC3)c(C(F)(F)F)c2)cc1C#Cc1cnc(N)c2ccc(F)cc12 | -78.2% (active) |
| FC(F)(F)c1cccc(-c2[nH]ncc2-c2nnnn2-c2ccccc2)c1 | 11.8% |
| COc1cc(CCNc2cnc3cc(N)cc(N)c3n2)cc(OC)c1 | 35.3% |
| CCOC(=O)CNS(=O)(=O)CC(=O)c1ccccc1 | 86.8% |
| O=C(Nc1ccc(Cl)cn1)C1(c2ccccc2)CCCCC1 | 67.1% |
| Brc1c(-c2ccncc2)nc2n1CCS2 | 111% |
| O=C(Nc1cccc(Cn2c(=O)[nH]c3ccc(Oc4ncccn4)cc3c2=O)c1)c1ccc(Cl)cc1 | 4.84% (active) |
| CC(=O)c1cc(Nc2cc(C)nc(N)n2)cc(C(C)=O)c1 | 81.3% |
| O=C(Nc1cccc(Cn2c(=O)[nH]c3ccc(Oc4ncccn4)cc3c2=O)c1)c1cc(Cl)cc(Cl)c1 | 4.32% (active) |
| CC(C)(C)OC(=O)N1C/C(=C\c2ccccc2)C(=O)/C(=C/c2ccccc2)C1 | 74.8% |
| Nc1cc(N)c2nc(-c3ccccc3)c(NCCc3ccc(Cl)c(Cl)c3)nc2c1 | -16.9% (active) |
| O=C(Nn1cnc2ccccc21)N1CCCC1 | 94% |
| O=C(Nc1cccc(Cn2c(=O)[nH]c3ccc(Oc4ncccn4)cc3c2=O)c1)c1cccc(F)c1 | 45.1% |
| O=C1NCCN1/N=C/c1c(Cl)nc2n1CCS2 | 87.3% |
| CC(=O)N1N=C(c2ccc(Cl)cc2)CC1c1cn(-c2ccccc2)nc1-c1ccc([N+](=O)[O-])cc1 (stereo unspecified) | 118% |
| Cc1c([C@H](C(Cl)Cl)[C@H](O)[C@H]2C[C@H](C)C(=O)O2)ccc2c1C(=O)[C@H]1[C@H]2C[C@@H](Br)[C@@]23O[C@@H](CO[C@H]2O)CC13C (stereo partly specified) | 7.69% (active) |
| CCCCCC(=C/c1ccccc1)/C=N/N=C(N)N | 5.26% (active) |
| COc1cc2oc(-c3ccc(NC(=O)c4ccccc4)cc3)cc(=O)c2c(OC)c1OC | 102% |
| N#Cc1c(N)nc(Nc2nc3ccccc3[nH]2)nc1-c1ccc(Cl)cc1 | 92.3% |

| SMILES | growth |
| --- | --- |
| COc1cc(N)c2nccc(C)c2c1OC | 92.1% |
| Cc1ccc(C(=O)NN)cc1 | 91.6% |
| COc1cc(OC)c2c(=O)cc(-c3ccccc3)oc2c1 | 98.4% |
| C/C=C(/C)C(=O)OC1C=C(CO)C(=O)C(OC(=O)/C(C)=C\C)C1C(C)C (stereo unspecified) | -18.3% (active) |
| Cc1nn(-c2ccccc2)c(N)c1N=C1NC(=O)/C(=C/c2ccc(Cl)cc2)S1 | 73.2% |
| COCC(=O)NNc1[nH]c(-c2ccc(OC)cc2)cc1C#N | 96.9% |
| Cc1ncc(C(=O)Nc2ccc(CN3CCN(C)CC3)c(C(F)(F)F)c2)cc1C#Cc1cnc(NC2CC2)c2ncccc12 | -56.8% (active) |
| CCCOC(=O)c1c(C)n(C)c2scc[n+]12 | 65% |
| Cc1ccc2c(O)c(O)cc(NC(C)CCCN)c2n1 (stereo unspecified) | 42.1% |
| CC(=O)N(N=O)c1ccc([N+](=O)[O-])cc1Cl | 49.5% |
| Cc1ccc2c(c1)C(=O)CCS2 | 114% |
| O=C(O)/C(Br)=C/c1c[nH]c2ccc(Br)cc12 | 68% |
| COc1ccc(-n2nnnc2-c2cn[nH]c2C(F)(F)F)cc1 | 87.2% |
| COc1ccc(C2C3(C#N)C(N)=NC(=C(C#N)C#N)C23C#N)cc1OC (stereo unspecified) | 97.1% |
| CCOC(=O)c1cc(-c2ccc(OC)cc2)[nH]c1NNC(=O)CCOC | 99.8% |
| O=C(NCCCl)Nc1nccnc1OCc1ccc(F)cc1 | 99.4% |
| CC1=C(C)C(=O)C(C(C)C2=C(C)C(=O)C(C)=C(C)C2=O)=C(C)C1=O | 37.5% |
| COc1cc(NC(C)CCCN)c2nccc(C)c2c1OC (stereo unspecified) | 65% |
| COc1cc2c(c(OC)c1OC)C(=O)CC(c1cccc(C(=O)Nc3cccc(Br)c3)c1)O2 (stereo unspecified) | 49.8% |
